Assay outcomes from PubChem BioAssay.
DT40 TDP1 no CPT: qHTS for Inhibitors of human tyrosyl-DNA phosphodiesterase 1 (TDP1): qHTS in cells in absence of CPT; DT40 Tdp1-/- hTDP1 cells, no CPT, ATP luminescence, 48 h; Potency, µM (titrated, usually from 46.2 µM), without a hit: top-dose activity change, negative = growth inhibition, actives largely listed as inhibitors; 420,000 tested, 15% active; AID 686978, 2013; also: potency is read from the fitted curve at half-maximal effect; nearly all actives have a fitted effect of over 55% in size
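Stably hTDP1-transfected Tdp1-null chicken DT40 cells were treated with library compounds minus camptothecin and grown for at least 48 hr at 37 °C, after which cellular ATP was quantified by luminescence.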
HT1080-NT tox: kills 2HG-producing HT-1080-NT fibrosarcoma cells; Potency, µM (titrated, usually from 46.1 µM), inactives show top-dose activity, negative = less viability, most hits filed as cytotoxic; 360,000 tested, 1.6% active; AID 686970; HT-1080-NT fibrosarcoma viability, CellTiter-Glo ATP luminescence, 48 h;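 also: NT is the 2HG producing partner of a matched IDH1 knockdown line; potency is read from the fitted curve at half-maximal effect; 0% = DMSO-treated cells and -100% = media-only wells without cells; nearly all actives have a fitted effect of over 55% in size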
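HT-1080-NT fibrosarcoma cells (2HG-overproducing), 750 cells/well in RPMI with 5% FBS, dosed after 2 h and incubated 48 h at 37C. CellTiter-Glo luminescence normalized to DMSO and no-cell wells; concentration-response curves fitted and classed.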
TDP1 cell CPT: growth inhibition of DT40 Tdp1-/-;hTDP1 cells with camptothecin (screen for TDP1 inhibitors); chicken DT40 Tdp1-/-;hTDP1 cells + 20 nM CPT, ATP luminescence, 48 h; 420,000 tested, 12% active; AID 686979; Potency, µM (highest dose often 46.2 µM), for the others: at the highest dose activity change, negative = growth inhibition, most hits filed as inhibitors; also: potency is read from the fitted curve at half-maximal effect; nearly all actives have a fitted effect of over 55% in size
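Cell growth measured by CellTiter-Glo luminescence after a minimum 48 h, 37 C compound exposure with 20 nM CPT in Tdp1-knockout DT40 cells stably expressing hTDP1, seeded 400/well; qHTS titration format.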
IL1B secr inh: blocks inflammasome-driven IL-1 beta release; THP-1 LPS/ATP IL-1B secretion, AlphaLISA, 16 h; stronger effect = lower value; activity change, % at 57.5 µM; 360,000 tested, 4.7% active; AID 743279; in the data active = activity change below about -50%; inconclusive = mostly about -30% to -49%
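Secreted IL-1B measured by AlphaLISA bead assay after 16 h compound exposure of THP-1 cells; compounds (final up to 57.5 uM) added 1 h before LPS (250 ng/mL) and ATP (1.25 mM) stimulation; lower signal means less secretion.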
HT1080 IDH1KD tx: HT-1080 IDH1 knockdown cell toxicity (counter line); HT-1080 IDH1 knockdown viability, ATP luminescence, 48 h; Potency, µM (top dose mostly 46.1 µM), without a hit: at the top dose activity, negative = toxicity, hits mostly cytotoxic; 360,000 tested, 2% active;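 also: potency is read from the fitted curve at half-maximal effect; 0% = DMSO wells and -100% = cell-free medium wells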
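IDH1KD HT-1080 cells, 750/well, RPMI + 5% FBS; compound pinned after 2 h settling; 48 h, 37 °C; CellTiter-Glo luminescence; % activity normalised to DMSO and no-cell wells; curves fitted, classed by r2 and efficacy.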
Starred values were filed as active, the others as inactive; i = inactive; ? = inconclusive; / = not tested or not shown; ! = a repeat was not active; [ ] = dose if it differs, or a comment. Compounds with a hit are over-represented: about 19% of the library has one in this group of screens. Unless noted, calls follow the shape of the dose curve; as a rule, active = well fitted curve in the direction sought with a large enough effect; inconclusive = small, poorly fitted or top-dose-only effect, or another doubt; inactive = no such curve, though single readings can be large; an effect the other way counts as inactive or inconclusive. Unless noted, % is scaled to controls: 0 for no effect and ±100 for the full control effect.

SMILES	DT40 TDP1 no CPT	HT1080-NT tox	TDP1 cell CPT	IL1B secr inh	HT1080 IDH1KD tx
O=C(COc1cccc2ccccc12)NNC(=O)c1cnccn1	16µM*	5%	?	15	-2%
N#Cc1c(N2CCN(C(=O)c3ccccc3Cl)CC2)nc(-c2ccccc2)c2c1CCCC2	-17%	-2%	-24%	-58*	-5%
CCOc1c(C)cnc2c1c(=O)n(Cc1ccc(Cl)cc1)c(=O)n2C	-10%	0%	-15%	46	-14%
COc1c(C(=O)Nc2ccccc2N2CCOCC2)cc2ccccc2c1Br	23µM*	-7%	?	-10	-8%
CC1(C)CC(NC(=O)c2cccc(S(=O)(=O)N(Cc3ccccc3)c3ccccc3)c2)CC(C)(C)N1	?	-3%	?	-81*	-2%
O=C(Nc1cc(-c2nc3ncccc3o2)ccc1Cl)c1cccs1	21µM*	-12%	?	i	-14%
Oc1ccc(C=Nc2ccc(N3CCOCC3)cc2)c(O)c1	-20%	-10%	-22%	3	-16%
CN1CCc2nc3sc(C(=O)Nc4cccc(C#N)c4)c(N)c3cc2C1	8.2µM*	/	21µM*	/	/
COc1cc(C2c3c(-c4ccccc4O)n[nH]c3C(=O)N2Cc2ccco2)cc(OC)c1OC (centres undefined)	0%	1%	-6%	3	-12%
C/C(=N\NC(=O)c1csc2ccccc12)c1ccc(O)cc1	9.2µM*	-1%	?	-8	1%
CCCCN(C)C(=O)c1ccc2c(c1)NC(=O)C(CC(C)C)N2 (centres undefined)	-17%	/	-4%	/	/
COc1ccc(NC(=O)/C(C#N)=C/c2ccc(-c3ccc(Cl)c(C(=O)O)c3)o2)cc1	?	18%	18µM*	6	7%
NC(=O)[C@H]1CC2(CC(c3cccc(NC(=O)[C@H]4CCC(=O)N4)c3)=NO2)CN1C(=O)c1cc([N+](=O)[O-])cc([N+](=O)[O-])c1 (some centres undefined)	2%	8%	19%	8	14%
CCOC(=O)Cn1nc(C)n(-c2c(C)cccc2C)c1=O	4%	9%	14%	-62*	2%
CCN(CC(O)Cn1c2ccccc2c2ccccc21)S(=O)(=O)c1ccc(C)cc1 (centres undefined)	?	-4%	29µM*	?	-27%
Cc1ccc(NC(=O)c2nc(S(=O)(=O)Cc3ccccc3)ncc2Cl)cc1	0.92µM*	18µM*	1.5µM*	-103*	6.5µM*
COc1cc(C(=O)NCc2nnc(SCC(=O)Nc3cccc(C(F)(F)F)c3)o2)cc(OC)c1OC	7%	8%	0%	-16	-5%
COc1ccc(N2CCN(CCCNC(=O)Cn3c(-c4cccs4)cc4ccccc43)CC2)cc1	23µM*	/	18µM*	/	/
Cc1cccc(N2CCN(C(=O)c3cnn(-c4ccccc4)c3C3CCN(C(=O)OC(C)(C)C)CC3)CC2)c1C	16µM*	/	?	/	/
COc1ccc(S(=O)(=O)Nc2cc(-c3cn4ccc(C)cc4n3)ccc2C)cc1OC	16µM*	/	16µM*	/	/
CCOc1ccc(S(=O)(=O)NCCC(=O)NCC(c2ccc(F)cc2)N2CCOCC2)cc1 (centres undefined)	-17%	9%	-3%	4	9%
CCCCn1c(N)c(N(CCOC)C(=O)c2c(CC)noc2C)c(=O)[nH]c1=O	-17%	1%	4%	-1	0%
O=C(N/N=C/c1ccccn1)c1ccc(N/N=C/c2ccccn2)cc1	1%	4%	1%	10	14%
O=C(N/N=C/c1c(F)c(F)c(F)c(F)c1F)c1cc(-c2ccccc2)nc2ccccc12	-29%	3%	?	-7	3%
O=C(CN1C(=O)COc2ccc(S(=O)(=O)Nc3ccccc3)cc21)Nc1cccc(Cl)c1	?	/	16µM*	/	/
SMILES	DT40 TDP1 no CPT	HT1080-NT tox	TDP1 cell CPT	IL1B secr inh	HT1080 IDH1KD tx
O=C(N/N=C/c1ccccn1)NC12CC3CC(CC(C3)C1)C2	-24%	0%	-19%	-2	-3%
CCOC(=O)c1sc2nc3c(SCCC(=O)O)cc(C(=O)c4cc(OC)ccc4O)cn3c(=O)c2c1C	5.2µM*	-2%	3.7µM*	10	8%
Nn1c(SCC(=O)Nc2cccnc2Cl)nnc1-c1ccccc1	-16%	1%	?	14	-8%
CCCC(=O)N1CCCC1(C)C(=O)Nc1ccc2cn[nH]c2c1 (centres undefined)	-2%	3%	-27%	12	16%
CCOC(=O)c1ccc(CN(Cc2ccc(F)cc2)S(=O)(=O)c2ccc(F)c(C(=O)Nc3ccc(Cl)cc3F)c2)cc1	-9%	/	11%	/	/
COc1ccccc1C(=O)Nc1ccccc1N1CCOCC1	?	8%	?	-16	4%
CCOC(=O)C1CCCN(C(=O)c2ccc3c(c2)N(C)C(=O)/C(=C/c2ccccc2Cl)S3)C1 (centres undefined)	18µM*	-17%	?	-68*	-26%
Cc1ccc(-c2nnc(Nc3ccc(Cl)cc3)c3ccccc23)cc1S(=O)(=O)N1CCOCC1	3.7µM*	/	13µM*	/	/
Cc1ccc(NC(=O)C2=CC(c3ccc4c(c3)OCO4)=NS(=O)(=O)N2C)cc1	-20%	/	1%	/	/
COc1cc(NC(=S)NN2CCN(C)CC2)cc(OC)c1	-3%	8%	-12%	14	0%
COc1ccccc1C1CN(CCNC(=O)[C@@H]2CSC(=O)N2)Cc2ccccc2O1 (some centres undefined)	-16%	/	-1%[9.04 µM]	/	/
CN(C)CCCN(C(=O)CCSc1ccccc1)c1nc2cc3c(cc2s1)OCO3	13µM*	?	8.2µM*	-104*	18µM*
COc1ccc(CN(Cc2ccco2)C(=O)COc2ccccc2OC)cc1	18µM*	/	?	/	/
